# The list is not random: actives were taken first. Their share in the collection is about 12%.
# Pf growth 96h = Primary qHTS for delayed death inhibitors of the malarial parasite plastid, 96 hour incubation. P. falciparum luciferase reporter growth, 96 h. Potency, µM (highest dose often 28.7 µM), for inactives: at the top dose activity change, negative = inhibition, most hits filed as inhibitors. 320,000 compounds, 6.9% hits; further: on the % scale 0 is the no-effect control and ±100 the full control effect
#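 Plates of compound plus infected erythrocytes (2% hematocrit, 0.05% parasitemia final) incubate 96 hours, 37 C, 5% CO2. Detection reagent added; reduced luminescence from the parasites' luciferase reporter flags inhibition.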
# AmpC detergent = qHTS Inhibitors of AmpC Beta-Lactamase (assay with detergent). P00811. AmpC hydrolysis of nitrocefin, absorbance 480 nm, 0.01% Triton. Potency, µM (doses to about 114 µM), without a hit: top-dose activity change, negative = inhibition, usual class: inhibitors. 370,000 compounds, 0.041% hits;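 further: 0% = no-compound wells and -100% = no-enzyme wells; nearly all actives have a fitted effect of over 25% in size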
# Target sequence (P00811 whole entry, looked up): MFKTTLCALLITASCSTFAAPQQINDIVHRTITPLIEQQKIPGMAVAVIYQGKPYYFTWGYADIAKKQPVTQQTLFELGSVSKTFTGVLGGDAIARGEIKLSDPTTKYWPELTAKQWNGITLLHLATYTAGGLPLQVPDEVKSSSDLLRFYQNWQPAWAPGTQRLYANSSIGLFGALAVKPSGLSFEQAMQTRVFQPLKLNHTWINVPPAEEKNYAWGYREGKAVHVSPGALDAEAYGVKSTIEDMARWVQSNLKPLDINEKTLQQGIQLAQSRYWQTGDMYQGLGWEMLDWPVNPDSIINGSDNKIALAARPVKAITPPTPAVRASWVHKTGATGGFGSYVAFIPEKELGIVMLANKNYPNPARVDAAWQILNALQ
#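 AmpC (5.3 nM in the dispensed reagent) in 20 mM phosphate pH 7.0 with 0.01% (detergent screen) or 0.0001% Triton X-100 was preincubated with compounds for 15 min at room temperature. Nitrocefin was then added from an 800 uM solution, and hydrolysis was followed at 480 nm.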
# Sm TGR inh = qHTS Assay for the Inhibitors of Schistosoma Mansoni Peroxiredoxins | Schistosoma mansoni thioredoxin glutathione reductase (TGR), Q962Y6 | Potency, µM (top dose mostly 114 µM), for the others: at the top dose activity change, negative = inhibition, most hits filed as inhibitors | purified TGR, DTNB reduction, TNB absorbance 405 nm | 360,000 compounds, 3% hits; further: on the % scale 0 is the no-effect control and ±100 the full control effect; nearly all actives have a fitted effect of over 60% in size
#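 Kinetic colorimetric format: TGR-catalysed, NADPH-driven DTNB reduction monitored via TNB absorbance. Enzyme dispensed at 20 nM; compound exposure 15 min at room temperature before reaction start.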
# AmpC no deterg = qHTS Inhibitors of AmpC Beta-Lactamase (assay without detergent); P00811; AmpC nitrocefin hydrolysis, absorbance 480 nm, 0.0001% Triton; Potency, µM (series often up to 57.1 µM), inactives show top-dose activity change, negative = inhibition, most hits filed as inhibitors; 330,000 compounds, 0.52% hits;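 further: plate controls were no compound for no effect and no enzyme for full effect; nearly all actives have a fitted effect of over 20% in size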
#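 AmpC (5.3 nM in the dispensed reagent) in 20 mM phosphate pH 7.0 with 0.01% (detergent screen) or 0.0001% Triton X-100 was preincubated with compounds for 15 min at room temperature. Nitrocefin was then added from an 800 uM solution, and hydrolysis was followed at 480 nm.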
# SARS PLpro yeast = qHTS of Yeast-based Assay for SARS-CoV PLP. S. cerevisiae expressing SARS-CoV PLpro, growth rescue. Potency, µM (highest dose often 32.9 µM), for inactives: top-dose activity, positive = growth rescue, hits mostly activators. 330,000 compounds, 0.19% hits; calls by dose curve; further: 0% is about no effect; nearly all actives have a fitted effect of over 55% in size
# Pf growth 48h = Primary qHTS for delayed death inhibitors of the malarial parasite plastid, 48 hour incubation; AID 504832, 2011; Potency, µM (highest dose often 28.7 µM), for inactives: at the highest dose activity change, negative = inhibition, hits mostly inhibitors; 310,000 compounds, 5.9% hits; P. falciparum luciferase growth in erythrocytes, 48 h; further: on the % scale 0 is the no-effect control and ±100 the full control effect
#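 Luciferase-expressing P. falciparum in infected erythrocytes (2% hematocrit, 0.1% parasitemia final) in RPMI 1640/0.5% Albumax were exposed to compound for 48 hours at 37 C, 5% CO2; growth read as luminescence.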
# * hit, by the source's call; ? = inconclusive; . = no result shown; [ ] = remark or other dose. Unless noted, the call rests on the fitted dose curve; in most records, active means well fitted curve in the direction sought with a large enough effect; inconclusive means small, poorly fitted or top-dose-only effect, or another doubt; inactive means no such curve, though single readings can be large; an effect the other way counts as inactive or inconclusive. Potency means the concentration at half of the fitted maximal effect.
SMILES,Pf growth 96h,AmpC detergent,Sm TGR inh,AmpC no deterg,SARS PLpro yeast,Pf growth 48h
COC(=O)c1cccc(C23CC4(C2)[C@H](CN(Cc2ccc(-c5ccccc5)cc2)[C@@H]4c2ccccc2)C3c2ccc(Cl)nc2)c1 (stereo not given in full),?,2.2%,-24.8%,-27.2%,0.3%,?
COC(=O)c1c(CSc2cccc(C)c2)noc1C(=O)NCc1ccco1,48.1%,4.2%,-21.6%,-2.4%,-21.6%,2.62µM*
COc1ccccc1C(=O)Nc1nc2n(n1)C(c1ccc(F)cc1)C=C(c1ccc(Cl)cc1)N2 (stereo not given),.,-2.9%,-1.4%,.,.,.
COc1cccc(N(Cc2nnc3n2CCCCC3)C(=O)Nc2cccc(Cl)c2)c1,.,-5.3%,2.8%,.,.,.
Cc1cccc(N2CCN(S(=O)(=O)c3ccc4c(c3)CC(=O)N4C)CC2)c1C,?,0.1%,-17.6%,70.8%,-4.5%,9.28µM*
O=C(Cc1cccc(NC(=O)C2CCN(C(=O)C3CCCC3)CC2)c1)Nc1cccc(C(=O)N2CCCC2)c1,?,4.6%,7.7%,95.1%,-1.3%,14.7µM*
CCC(=O)N1CCc2cc(Br)cc(S(=O)(=O)CCC(=O)NCCc3ccc(Cl)cc3)c21,.,4.9%,-3.7%,.,.,.
CN1CCN(C2CCN(Cc3ccc(O)c4ncccc34)CC2)CC1,?,?,1.58µM*,-11.0%,?,?
CCc1ccccc1NC(=O)c1cc(S(=O)(=O)N2CCCc3ccccc32)ccc1F,.,7.9%,13.9%,.,.,.
CCOc1ccc(N2C(=O)S/C(=C\c3ccc(O)c(OCC)c3)C2=O)cc1,?,5.1%,3.5%,-20.6%,-0.8%,?
O=C(CCc1nnc2ccc(NCc3ccco3)nn12)Nc1cccc(F)c1,?,-7.9%,-9.8%,6.2%,-5.5%,-8.7%
CCOc1ccccc1NC(=O)C(OC(=O)c1ccc(O)cc1)c1ccccc1 (stereo not given),?,?,-16.8%,-42.3%,-56.5%,11.7µM*
CCOC(=O)c1[nH]cnc1N=Nc1c(O)ccc2ccccc12,2.33µM*,?,-12.0%,-11.9%,7.2%,2.94µM*
CCCOc1ccc(C(=O)CCN2CCCCC2)cc1,.,4.8%,0.316µM*,-4.3%,-11.7%,13.1%
O=C(N/N=C/c1cn(-c2ccccc2)nc1-c1ccc2c(c1)OCCO2)c1ccncc1,111.8%,6.2%,-0.2%,0.0%,0.1%,134.1%
COC(=O)C1=CN(C(C)C)C=C(C(=O)OC)C1c1cc2c(cc1Br)OCO2,3.7µM*,-12.1%,-6.8%,48.2%,-8.5%,?
COc1ccc(CC(=O)OCC(=O)NCc2ccccc2Cl)cc1OC,5.8%,5.6%,-3.2%,-22.5%,0.6%,4.6%
COC(=O)c1cc(NC(=O)c2cc(-c3ccc(OC)cc3)oc2C(F)(F)F)ccc1N1CCOCC1,9.28µM*,2.5%,-0.1%,115.3%,-0.5%,8.28µM*
O=C(NCc1ccc(F)cc1)c1cc2c(s1)CS(=O)(=O)C2,6.57µM*,0.5%,-2.5%,-29.0%,7.8%,1.6%
C=CCSc1nnc(-c2nnc(SCC=C)n2-c2ccccc2)n1-c1ccccc1,6.57µM*,-1.1%,-0.9%,44.5%,6.6%,?
CCN(CC)S(=O)(=O)c1ccc(/C=C/C(=O)OCC(=O)N(C(C)C)C(C)C)cc1,8.9%,2.5%,7.4%,-8.9%,-0.8%,31.2%
COc1ccc(CN2CCN(Cc3c[nH]c4ccccc34)CC2CCO)c(F)c1 (stereo not given),?,5.5%,12.0%,90.7%,0.6%,-27.4%
COc1ccc2c(c1)c1ncn(Cc3ccco3)c(=O)c1n2C,?,-9.7%,39.8µM*,209.6%,1.9%,?
Cc1onc(-c2c(F)cccc2Cl)c1C(=O)OCC(=O)NCc1ccco1,.,-5.9%,17.8µM*,-42.7%,-3.2%,?
